TDP-43 yeast inh: TDP-43 toxicity inhibition in yeast; hit rate 1.8% among 410,000; TDP-43 expressing yeast growth rescue, BacTiter-Glo, 24 h; Potency, µM (series often up to 46.1 µM), for inactives: at the top dose growth rescue (activation), most hits filed as activators; AID 652104; also: % of control where 0% means no effect; nearly all actives have a fitted effect of over 50% in size
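Luminescence from BacTiter-Glo reports growth of TDP-43-expressing yeast after 24 hr at 30 deg C with compound. Cells were raffinose-pregrown to mid-log, then seeded in galactose medium at OD600=0.02.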
aSyn rescue: inhibitors of alpha-synuclein toxicity in yeast. Yeast expressing alpha-synuclein, growth rescue, BacTiter-Glo, 24 h. Potency, µM (highest dose often 46.1 µM), for the others: at the top dose growth rescue (activation), hits mostly activators. hit rate 0.14% among 370,000. AID 652106; also: % of control where 0% means no effect; nearly all actives have a fitted effect of over 65% in size
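Galactose-induced alpha-syn yeast (OD600=0.02, raffinose-pregrown) + pinned cpd, 24 hr, 30 deg C; growth by BacTiter-Glo luminescence. Growth restoration scores as activation.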
FUS yeast rescue: rescues growth of FUS-expressing yeast | S. cerevisiae FUS-expressing, growth rescue, OD600, 24 h | Potency, µM (series often up to 76.6 µM), most hits filed as activators | hit rate 0.24% among 390,000;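 also: plate controls were DMSO vehicle for no effect and reference control for full effect; nearly all actives have a fitted effect of over 55% in size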
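Yeast FUS proteinopathy model; galactose-induced FUS (2%), starting OD 0.005. Cpds in dilution series, 24hr, 30C, 99% humidity. Abs 600 nm growth. Pos ctrl CP55940 (top 92uM final); neg ctrl DMSO.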
Abeta yeast res: A-beta toxicity reversal in yeast; yeast expressing A-beta42, growth rescue, OD600, 48 h; response scale: 0% DMSO, 100% iron-clioquinol control; Potency, µM (doses to about 46.1 µM), usual class: activators; hit rate 0.063% among 410,000; AID 1347071; also: nearly all actives have a fitted effect of over 55% in size
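Yeast growth medium received pinned compounds, then yeast cells expressing toxic A-beta were added; plates incubated at 30 C for 48 hr. Growth read as absorbance at 600 nm, normalized to DMSO and equimolar FeCl3 plus clioquinol controls.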
An asterisk follows results filed as active; i = inactive; ? = inconclusive; . = not tested or not shown. The list is not random: actives were taken first. Their share in the collection is about 2.1%. Calls follow the shape of the dose curve; as a rule, active = well fitted curve in the direction sought with a large enough effect; inconclusive = small, poorly fitted or top-dose-only effect, or another doubt; inactive = no such curve, though single readings can be large; an effect the other way counts as inactive or inconclusive. Potency is read from the fitted curve at half-maximal effect.

SMILES	TDP-43 yeast inh	aSyn rescue	FUS yeast rescue	Abeta yeast res
COc1cc(OC)c(N(C)C(=O)C2CCCN(c3ncnc4c3nc3n4CCCCC3)C2)cc1Cl (stereo not given)	14.5%	.	i	i
Cc1ccc(-n2c(SCC(=O)c3ccc(O)c(O)c3)nnc2-c2ccccc2)cc1	.	.	7.94µM*	.
O=C(OCC(=O)N1CCc2ccccc21)c1c2c(nc3ccccc13)CCCCC2	22.4µM*	-20.3%	.	i
COc1cc(OC)c(NS(=O)(=O)c2c(C)nc3sc(C)cn3c2=O)cc1Cl	6.5%	.	i	i
Nc1nc(Nc2ccccc2F)sc1C(=O)c1ccccc1	22.4µM*	-16.6%	i	?
CCCCOCCCNC(=O)C[C@H]1C[C@@]2(C(=O)OC)C(=C[C@H](C3CCCC3)O[C@@H]2C)N(Cc2cccc3ccccc23)C1=O	.	.	8.91µM*	.
Oc1ccccc1C=NNC(=S)Nc1ccc(F)cc1	?	22.4µM*	i	i
CCn1c(SCC(=O)c2ccc(O)c(O)c2)nnc1-c1ccccc1	4.8%	-1.0%	i	i
CC1CCN(C(=O)CSc2nc3ccccc3s2)CC1	?	1.5%	.	i
Clc1cccc(N2CCN(c3ncnc4c3nc3n4CCCCC3)CC2)c1	17.8µM*	.	?	i
COc1ccc(OC)c(NC(=O)CSc2c3c(nc4cc(Cl)ccc24)CCCC3)c1	20µM*	.	i	i
CS(=O)(=O)c1ccc(S(=O)CC(=O)OCc2ccccc2)c([N+](=O)[O-])c1 (stereo not given)	-8.4%	-9.5%	i	i
O=C(O)CCCCCn1c(SCC(=O)c2ccc(O)c(O)c2)nc2ccsc2c1=O	5.3%	-1.0%	.	i
Cc1c(C2(O)CCCCC2)[nH]c2ccc(C(F)(F)F)cc12	3.55µM*	-61.8%	i	i
CCCCC(=O)NNC(=S)NC(=O)c1ccc(C)cc1	-74.9%	3.55µM*	i	i
O=c1cc(-c2ccccc2)n(S(=O)(=O)c2ccc3ccccc3c2)o1	?	20µM*	i	i
Cc1cc(C)nc(N(C#N)Cc2cccc(Cl)c2)n1	?	12.9%	i	i
COc1c(C)cc(Br)cc1C(=O)Nc1cccc(NC(=O)c2ccco2)c1	?	-20.3%	.	i
Cc1cc(OCCn2nc(C(=O)O)c3ccccc3c2=O)ccc1C(C)C	20.5%	-15.1%	i	i
CC(=O)Nc1cccc(OCCCOc2cccc([N+](=O)[O-])c2)c1	12.6µM*	-7.2%	.	i
O=C(Nc1cccc(S(=O)(=O)N2CCCCC2)c1)[C@@H]1CCCN1S(=O)(=O)c1ccccc1C(F)(F)F	-21.5%	-0.1%	25.1µM*	i
Oc1ccccc1C=NNC(=S)NC1CC2C=CC1C2 (stereo not given)	12.6µM*	?	i	?
CC(C)c1ccc(-n2cnn(-c3ncccc3[N+](=O)[O-])c2=O)cc1	11.2µM*	-3.0%	i	i
O=C(CSc1nc(-c2ccccc2)c(-c2ccccc2)o1)N1CCCCC1	0.0%	-19.5%	?	i
Cc1cccc(Nc2nc3ccccc3s2)c1C	11.2µM*	-7.1%	i	?
SMILES	TDP-43 yeast inh	aSyn rescue	FUS yeast rescue	Abeta yeast res
COc1ccc(C(=O)N/N=C/C(Br)=C/c2ccccc2)cc1	2.1%	-12.2%	i	i
COc1ccccc1NC(=O)c1cccc(S(=O)(=O)N2CCCCCC2)c1	35.5µM*	.	i	i
COc1ccc2nc(N3C(=O)CC(C(C)c4ccccc4)C3=O)sc2c1 (stereo not given)	11.2µM*	1.4%	.	i
CC(=O)N1CCCN(C(=O)CCn2nnc3ccccc32)CC1	.	.	i	.
C=CC[C@@H](CC(=O)N[C@H](CO)Cc1ccccc1)C(=O)N[C@H](COC(=O)[C@@H](CC=C)Cc1ccc(F)cc1)C(C)(C)C	16.6%	-10.0%	15.8µM*	i
CC(C)(C)c1csc(Sc2ccc([N+](=O)[O-])cn2)n1	11.2µM*	-11.7%	i	i
O=C(NCCCN1CCN(c2ccc(F)cc2)CC1)NCc1ccccc1	.	.	i	.
CC1(C)CC(=O)c2cc(-c3nc(-c4ccccc4)cs3)c(=O)[nH]c2C1	17.6%	.	i	i
Cc1ccc(C(C)C)c(OCC(=O)Nc2cccc(-c3nc4ncccc4o3)c2)c1	22.4µM*	.	i	i
N#Cc1ccc(C(=O)N(Cc2ccco2)Cc2cccs2)cc1	.	5.4%	.	.
Cc1cccc(OCC(=O)Nc2nc3c(s2)CC(C(C)(C)C)CC3)c1C (stereo not given)	-17.1%	.	i	i
CC1CCC2(CC1)CCN(CCCOC(=O)NCc1ccc(Cl)cc1)C2=O (stereo not given)	.	.	i	.
O=C(CSCc1cccc(Br)c1)N=Nc1c(O)[nH]c2ccccc12	22.4µM*	-5.8%	i	i
Cc1cccc(C)c1NC(=O)CSc1nnc(-c2ccco2)c(-c2ccco2)n1	22.4µM*	7.1%	i	i
CNc1ccc(C=C2c3ccccc3-c3ccccc32)cc1	.	-18.6%	.	.
O=C(COC(=O)/C=C/c1ccc(Cl)cc1)NC1CC1	35.5µM*	-0.1%	i	i
CCN(CC)c1ccc(C=NNC(=O)Cc2cc(=O)[nH][nH]2)c(O)c1	.	.	i	.
Cc1cc(C)c(NC(=O)CCN2C(=O)c3ccccc3Sc3ncccc32)c(C)c1	13.3%	.	i	i
O=C(c1cnn(-c2ccc(F)cc2)c1-n1cccc1)N1CCN(c2ccccc2)CC1	14.1µM*	6.9%	i	i
O=C(c1ccc(F)cc1F)N1CCN(c2ncccn2)CC1	-4.0%	0.3%	i	i
CCOc1ccc(C(=O)Nc2cc(-c3nc4ccccc4[nH]3)ccc2C)cc1[N+](=O)[O-]	-3.4%	-15.8%	?	i
Cc1ccc(S(=O)(=O)c2c(N)n(Cc3ccco3)c3nc4ccccc4nc23)cc1C	0.4%	6.0%	25.1µM*	i
CCOC(=O)[C@]12CCCC=C1N(Cc1ccccc1)C(=O)[C@H](CC(=O)NCC13CC4CC(CC(C4)C1)C3)C2	-4.5%	6.2%	12.6µM*	i
C=Cc1ccc(C(=O)Nc2nnc(-c3cccnc3)s2)cc1	.	.	i	.
COC1=C(OC)C(=O)C(Sc2ccc3ccccc3c2)=CC1=O	?	14.1µM*	.	i
SMILES	TDP-43 yeast inh	aSyn rescue	FUS yeast rescue	Abeta yeast res
Cc1ccc(-c2csc(-c3ccncc3)n2)cc1	?	9.3%	i	i
O=C(CSc1nnc(-c2ccco2)c(-c2ccco2)n1)Nc1ccccc1	9.2%	-1.4%	22.4µM*	i
O=C(O)c1cc2ccccc2c2c1C(=O)c1ccccc1-2	-7.9%	2.82µM*	i	?
C[C@@]12C(=O)Nc3ccc(Cl)cc3C(=O)N1[C@H]1c3cc(Br)ccc3OC[C@@H]1[C@@H]2c1ccccc1	9.6%	10.4%	28.2µM*	i
Cc1ccc(CC(=O)NCC2CCCCC2)cc1	14.6%	9.0%	i	i
CC(C)(C)c1ccc(/C=N/Nc2ccc(C(=O)O)cc2)cc1	15.8µM*	-33.4%	i	i
CSc1ccc(-c2cc3c(c4c2ccn4C)C2CCC3C2)cc1 (stereo not given)	0.0%	3.5%	i	i

Assay outcomes deposited in PubChem by National Center for Advancing Translational Sciences (NCATS).
